Experimental data as given in PubChem BioAssay.
Where “and” joins values, the source holds several entries; their conditions need not be identical. Equal values may be shown once. Results filed as inconclusive are left out. Calls of active or inactive are those of the source.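 The calls were made as follows, unless noted: active = normalized viability below 100% at a tested concentration; inactive = the rest.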

How the values were obtained:
[1] = viability loss in pontine glioma line – cell-based, SU-DIPG-XIII, MIPE4.0, CellTiter-Glo, qHTS, dose response (AID 1347061; cut-off not given, nearly all actives have AC50 up to about 37 µM;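 also: cells exposed to compound for 48 hours before readout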); conditions: CellTiter-Glo ATP luminescence
[2] = viability loss in pontine glioma line – cell-based, JHH-DIPG-1, MIPE4.0, CellTiter-Glo, qHTS, dose response (AID 1347062; cut-off not given, nearly all actives have AC50 up to about 27 µM); conditions: JHH-DIPG-1 viability, CellTiter-Glo ATP luminescence
[3] = viability loss in pontine glioma line – cell-based, SU-DIPG-XXV, MIPE5.0, CellTiter-Glo, qHTS, dose response (AID 1347065; cut-off not given, nearly all actives have AC50 up to about 26 µM;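 also: cells exposed to compound for 48 hours before ATP readout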); conditions: CellTiter-Glo ATP luminescence
[4] = growth inhibition of DIPG cells – cell-based, MIPE4.0 library, CellTiter-Glo luminescence, qHTS (AID 1347066; cut-off not given, nearly all actives have AC50 up to about 30 µM;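 also: cells exposed to compound for 48 hours before readout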); conditions: SU-DIPG-VI viability, CellTiter-Glo ATP luminescence
[5] = JHH-DIPG-1 glioma cell viability, MIPE5.0 library, CellTiter-Glo luminescence, qHTS (AID 1347067; cut-off not given, nearly all actives have AC50 up to about 26 µM;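 also: cells exposed to compound for 48 hours before readout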); conditions: JHH-DIPG-1 glioma viability, CellTiter-Glo ATP luminescence
[6] = viability loss with induced miR-34 in A549 – imaging, A549 dox-inducible miR-34, nuclei and caspase counts, primary screen (AID 1347080;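 active = compounds whose cell count with miR-34 switched on is under 0.7 times the count with it off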); conditions: A549 miR-34 inducible, Hoechst nuclei count, 48 h
[7] = compounds altering HSF1 focus formation in cells – imaging, Selleck Cancer Library (AID 1347162; in the data active = plate-normalised HSF1 focus index below about 0.46); conditions: human cells, HSF1 nuclear foci imaging, at 10 µM; SSMD: measured here: HSF1 foci SSMD mean; cell count: measured here: cell number; plate-normalised HSF1 focus index: stronger effect = lower value
[8] = MELAS cybrid and Rieske KO viability enhancers – cell-based, MELAS cybrids, Rieske KO mouse fibroblasts, CellTiter-Glo, primary screen (AID 1508586;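 active = mean z-score across replicates of 1.96 or higher in either the MELAS or the Rieske mutant cell line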;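 also: z relative to plate mean and SD of compound and empty wells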); conditions: low glucose
[9] = drug combination growth inhibition, ovarian cancer – cell-based, oncology-focused library, rucaparib conditional, profiling panel (AID 1508598); conditions: patient-derived ovarian cancer cells, CellTiter-Glo viability, 144 h, stronger effect = lower value
[10] = growth inhibition of DIPG cells – cell-based, MIPE5.0 library, qHTS (AID 1347068; cut-off not given, nearly all actives have IC50 up to about 30 µM); conditions: SU-DIPG-XXV viability
[11] = viability loss in pontine glioma line – cell-based, SU-DIPG-XIII, MIPE5.0, CellTiter-Glo, qHTS, dose response (AID 1347064; cut-off not given, nearly all actives have AC50 up to about 23 µM); conditions: CellTiter-Glo ATP luminescence
[12] = stronger effect = lower value, cell number ratio, induced over uninduced
[13] = measured here: relative caspase fold change +Dox/-Dox
[14] = measured here: total cells with miR-34 induction, stronger effect = lower value
[15] = measured here: total cells without miR-34 induction
[16] = MELAS cybrid survival, CellTiter-Glo 48 h, stronger effect = higher value
[17] = Rieske KO mouse fibroblast survival, CellTiter-Glo 72 h

Cc1csc(-c2nnc(Nc3ccc(Oc4ncccc4-c4ccnc(N)n4)cc3)c3ccccc23)c1
active: AC50 [3] 0.00417 µM | viability ([9]; at 0.000305 µM, OCI-P5x cells, without rucaparib) 94.9% | viability ([9]; at 0.00122 µM, OCI-P5x cells, without rucaparib) 98.2% | viability ([9]; at 0.00488 µM, OCI-C5x cells, without rucaparib) 92.7% | viability ([9]; at 0.00488 µM, OCI-P5x cells, without rucaparib) 93.3% | viability ([9]; at 0.0195 µM, OCI-C5x cells, with rucaparib 10 µM, 100% = cells with rucaparib alone) 78.2% | viability ([9]; at 0.0195 µM, OCI-C5x cells, without rucaparib) 88.5% | viability ([9]; at 0.0195 µM, OCI-P5x cells, with rucaparib 20 µM, 100% = cells with rucaparib alone) 93% | viability ([9]; at 0.0195 µM, OCI-P5x cells, without rucaparib) 70.3% | viability ([9]; at 0.0781 µM, OCI-C5x cells, with rucaparib 10 µM, 100% = cells with rucaparib alone) 82.2% | viability ([9]; at 0.0781 µM, OCI-C5x cells, without rucaparib) 99.2% | viability ([9]; at 0.0781 µM, OCI-P5x cells, with rucaparib 20 µM, 100% = cells with rucaparib alone) 92.9% | viability ([9]; at 0.0781 µM, OCI-P5x cells, without rucaparib) 66.6% | viability ([9]; at 0.313 µM, OCI-C5x cells, with rucaparib 10 µM, 100% = cells with rucaparib alone) 79.9% | viability ([9]; at 0.313 µM, OCI-P5x cells, with rucaparib 20 µM, 100% = cells with rucaparib alone) 94.9% | viability ([9]; at 0.313 µM, OCI-P5x cells, without rucaparib) 67.8% | viability ([9]; at 1.25 µM, OCI-C5x cells, without rucaparib) 95.4% | viability ([9]; at 1.25 µM, OCI-P5x cells, with rucaparib 20 µM, 100% = cells with rucaparib alone) 91% | viability ([9]; at 1.25 µM, OCI-P5x cells, without rucaparib) 64.7% | viability ([9]; at 5 µM, OCI-P5x cells, with rucaparib 20 µM, 100% = cells with rucaparib alone) 58.5% | viability ([9]; at 5 µM, OCI-P5x cells, without rucaparib) 54.4%
0.556: fold change [6, 13]
3250: cell count [6, 14]
8.74: SSMD [7]
inactive: outcome [1] | outcome [2] | outcome [4] | outcome [5] | fold change [6, 12] 1.11 | plate-normalised HSF1 focus index [7] 1.31 | z-score [8, 16] -0.373 | viability ([9]; at 0.000305 µM, OCI-C5x cells, with rucaparib 10 µM, 100% = cells with rucaparib alone) 113% | viability ([9]; at 0.000305 µM, OCI-C5x cells, without rucaparib) 116% | viability ([9]; at 0.000305 µM, OCI-P5x cells, with rucaparib 20 µM, 100% = cells with rucaparib alone) 111% | viability ([9]; at 0.00122 µM, OCI-C5x cells, with rucaparib 10 µM, 100% = cells with rucaparib alone) 109% | viability ([9]; at 0.00122 µM, OCI-C5x cells, without rucaparib) 107% | viability ([9]; at 0.00122 µM, OCI-P5x cells, with rucaparib 20 µM, 100% = cells with rucaparib alone) 108% | viability ([9]; at 0.00488 µM, OCI-C5x cells, with rucaparib 10 µM, 100% = cells with rucaparib alone) 103% | viability ([9]; at 0.00488 µM, OCI-P5x cells, with rucaparib 20 µM, 100% = cells with rucaparib alone) 113% | viability ([9]; at 0.313 µM, OCI-C5x cells, without rucaparib) 105% | viability ([9]; at 1.25 µM, OCI-C5x cells, with rucaparib 10 µM, 100% = cells with rucaparib alone) 102% | viability ([9]; at 5 µM, OCI-C5x cells, with rucaparib 10 µM, 100% = cells with rucaparib alone) 119% | viability ([9]; at 5 µM, OCI-C5x cells, without rucaparib) 133%
7110: cell count [7]
2920: cell count [6, 15]
1.23: z-score [8, 17]

O=C(N[C@@H](c1ccccc1)[C@@H]1CCCCN1)c1cccc(C(F)(F)F)c1Cl
active: AC50 [3] 20.9 µM
inactive: outcome [1] | outcome [2] | outcome [4] | outcome [10]

CCCCc1ccc(NS(=O)(=O)c2ccc(C)c(C(=O)N3CCN(c4cccc(C)c4C)CC3)c2)cc1
active: AC50 [4] 23.5 µM
inactive: outcome [1] | outcome [2]

CCOC(=O)N[C@@H]1CC[C@@H]2[C@@H](C1)C[C@H]1C(=O)O[C@H](C)[C@H]1[C@H]2/C=C/c1ccc(-c2cccc(F)c2)cn1
inactive: outcome [1] | outcome [2] | outcome [11] | outcome [4] | outcome [5] | outcome [10]

O=C(O)CC/C=C\CC[C@@H]1[C@@H](N2CCCCC2)[C@@H](O)C[C@@H]1OCc1ccc(-c2ccccc2)cc1
inactive: outcome [1] | outcome [2] | outcome [3] | outcome [4] | outcome [5] | outcome [10]

COc1cc(N2CCN(C)CC2)ccc1Nc1nc(N)c(C(=O)c2c(Cl)cccc2Cl)s1
inactive: outcome [1] | outcome [2] | outcome [4]

c1ccc2c(Oc3nc(Nc4ccc(N5CCOCC5)cc4)c4ncn(C5CCCCC5)c4n3)cccc2c1
0.0671: z-score [8, 17]
5540 and 6870: cell count [6, 14]
0.721 and 0.438: fold change [6, 13]
active: AC50 [5] 13.2 µM
inactive: outcome [1] | outcome [2] | outcome [4] | outcome [10] | fold change [6, 12] 0.897 and 0.992 | z-score [8, 16] -0.486
6180 and 6930: cell count [6, 15]

CCN1CCN(C(=O)N[C@H](C(=O)N[C@@H]2C(=O)N3C(C(=O)O)=C(CSc4nnnn4C)CS[C@@H]23)c2ccc(O)cc2)C(=O)C1=O
inactive: outcome [1] | outcome [2] | outcome [4]

CCCCCN(CCC12CC3CC(CC(C3)C1)C2)C(=O)NCCCc1ccncc1
active: AC50 [3] 20.9 µM | AC50 [4] 20.9 µM
inactive: outcome [1] | outcome [2] | outcome [10]

Clc1cc(Cl)cc(CNc2ncncc2-c2ccc3c(c2)OCO3)c1
inactive: outcome [1] | outcome [2] | outcome [4]
